From PubChem BioAssay

system: PRMT1 (protein arginine N-methyltransferase 1); assay: PRMT1 binders on small-molecule microarrays, primary screen, biochemical, small-molecule microarray, 635 nm fluorescence (AID 1088); details: small-molecule microarray binding, higher = more signal

For `COc1cc2c(cc1O)C(c1ccc(CN3CCCC3)cc1)N(Cc1cc3c(cc1Br)OCO3)CC2` (stereo unspecified), which composite z-score is on record?
The composite z-score was -0.137.

How did the composite z-score turn out when `CCCC[C@@H]1C[C@H]1[C@@H](NC(=O)c1cccs1)c1ccccc1C(F)(F)F` was run?
The composite z-score was 0.72.

For `CCOC(=O)C1=C[C@@H](c2ccccc2)N(S(=O)(=O)c2ccc(C)cc2)[C@H]1c1ccc(OC)cc1`, which composite z-score is on record?
The composite z-score was 1.24.

How did the composite z-score turn out when `C=CCC(OC(C)=O)[C@@H]1[C@@H](N(Cc2ccc(-c3cccc(C(F)(F)F)c3)o2)C(=O)Cc2ccc(OC)cc2)c2cc(OCCCO)ccc2N1C(=O)c1ccc(-c2ccccc2)cc1` (stereo partly specified) was run?
Its composite z-score is 0.62.

For `C=CC[C@@H](OC(=O)Nc1ccc(SC)cc1)c1ccc(O)c(F)c1`, which composite z-score is on record?
Its composite z-score is 0.803.

`CCCCC=C[C@@H](NC(=O)OCc1ccccc1Cl)c1ccccc1` was tested. Which composite z-score did it give?
The composite z-score was 1.48.

`C=CCC(OC(C)=O)[C@@H]1[C@@H](N(Cc2cccc3ccccc23)C(=O)Cc2ccc(OC)cc2)c2cc(OCCCO)ccc2N1C(=O)c1ccc(-c2ccccc2)cc1` (stereo partly specified) was tested. Which composite z-score did it give?
The composite z-score was 0.328.

With `CCCC=C(CCC)[C@@H](NP(=O)(c1ccccc1)c1ccccc1)c1ccc(-c2ccccc2)cc1` as the compound, how does the composite z-score read?
The composite z-score was 1.54.

`COCCCNC(=O)[C@@]1(CCC(=O)OC(C)(C)C)N=C(c2ccc(OCCCO)cc2)O[C@H]1c1ccccc1N=[N+]=[N-]` was tested. Which composite z-score did it give?
Its composite z-score is 1.27.

With `O=C(Cc1ccccc1)[C@H]1C2C=CCCC(c3ccccc3)=C2CN1Cc1ccccc1` (stereo partly specified) as the compound, how does the composite z-score read?
The composite z-score was 0.044.

With `COC(=O)[C@@]1(Cc2ccc(F)cc2)[C@H]2c3cc(C(=O)N4CCCC4)n(Cc4ccc(C)c(F)c4F)c3C[C@H]2CN1C(=O)c1ccccc1` as the compound, how does the composite z-score read?
The composite z-score was -1.69.

With `COc1ccc(C#Cc2ccc3c(c2)[C@]2(C(=O)N3)[C@H](C(=O)O)[C@H]3C(=O)O[C@H](c4ccccc4)[C@H](c4ccccc4)N3[C@@H]2c2ccc(O)cc2)cc1` as the compound, how does the composite z-score read?
Its composite z-score is 0.789.

How did the composite z-score turn out when `CCC#CCN(Cc1ccccc1Br)[C@H](/C=C/C1CC1)[C@@H](O)Cc1ccccc1` was run?
The composite z-score was -0.134.

How did the composite z-score turn out when `COC(=O)[C@@]1(Cc2ccccc2)[C@H]2c3cc(C(=O)N(C)C)n(Cc4ccc(C)o4)c3C[C@H]2CN1C(=O)c1ccccc1` was run?
Its composite z-score is 0.163.

Which composite z-score does the source give for `CC(C)NC(=O)[C@@]1(C)c2ccccc2C(=O)N(Cc2ccc(OC(F)(F)F)cc2)[C@H]1c1ccc(CO)cc1` here?
The composite z-score was 0.911.

How did the composite z-score turn out when `COc1ccc([Si](C)(C)[C@@H]2[C@@H](CC(=O)N3CCC[C@H]3CO)O[C@]3(C(=O)N(Cc4cccc(N5C(=O)COc6ccccc65)c4)c4ccccc43)[C@H]2C)cc1` was run?
The composite z-score was 1.57.

For `CCCC[C@@H](O)C1=C(COC)C[C@H]2C(=O)N(C)C(=O)[C@H]2[C@H]1CO`, which composite z-score is on record?
The composite z-score was 0.0449.

For `COc1ccc([Si](C)(C)[C@@H]2[C@@H](CC(=O)N(CCO)Cc3ccccc3)O[C@]3(C(=O)N(Cc4cccc(N5CCCCC5=O)c4)c4ccccc43)[C@H]2C)cc1`, which composite z-score is on record?
Its composite z-score is 1.42.

`COc1ccc(CCNC(=O)[C@@]2(Sc3ccc(C)cc3)CC(=O)N(Cc3ccccc3C(F)(F)F)[C@@H]2c2ccc(CO)cc2I)cc1` was tested. Which composite z-score did it give?
The composite z-score was 1.

For `[N-]=[N+]=Nc1ccccc1[C@@H]1OC(c2ccc(OCCCO)cc2)=N[C@]1(Cc1ccccc1)C(=O)N1CCCCC1`, which composite z-score is on record?
The composite z-score was 1.53.

How did the composite z-score turn out when `Cc1ccc(S[C@]2(C(=O)NCc3ccccc3)CC(=O)N(C3CCCCC3)[C@@H]2c2ccc(CO)cc2I)cc1` was run?
Its composite z-score is 1.15.

With `COc1ccc([Si](C)(C)[C@H]2[C@H](CC(=O)N(CCO)Cc3ccccc3)O[C@@]3(C(=O)N(C)c4c(Br)cc(C)cc43)[C@@H]2C)cc1` as the compound, how does the composite z-score read?
The composite z-score was 1.46.

For `[N-]=[N+]=Nc1ccccc1[C@@H]1OC(c2ccc(OCCCO)cc2)=N[C@]1(Cc1ccccc1)C(=O)O`, which composite z-score is on record?
Its composite z-score is 1.56.

How did the composite z-score turn out when `CCCC1(C(=O)OC)C=C2C(=C(C)C(=O)C2C)CN1` (stereo unspecified) was run?
Its composite z-score is -1.06.

For `COCC(=C=CC[C@H](O)c1ccccc1OCCO)C[C@H](O)c1ccccn1`, which composite z-score is on record?
Its composite z-score is 1.14.

Which composite z-score does the source give for `Oc1ccc2cc[n+](Cc3cc4c(cc3Br)OCO4)cc2c1` here?
Its composite z-score is 0.621.

How did the composite z-score turn out when `CC(C)[Si]1(C(C)C)OCc2cc(C3CC3)nc(-c3ccc(Oc4ccccc4)cc3)c21` was run?
The composite z-score was -0.834.

With `[N-]=[N+]=Nc1ccccc1C[C@]1(C(=O)N2CCOCC2)COC(c2ccc(OCCCO)cc2)=N1` as the compound, how does the composite z-score read?
The composite z-score was 1.56.

How did the composite z-score turn out when `[N-]=[N+]=Nc1ccccc1C[C@@]1(C(=O)NCCN2CCOCC2)N=C(c2ccc(OCCCO)cc2)O[C@@H]1c1ccccc1N=[N+]=[N-]` was run?
The composite z-score was 1.55.

With `CCCCC(CC)C(O)C1C=CC2C(=O)N(C)C(=O)C2N1Nc1ccccc1` (stereo unspecified) as the compound, how does the composite z-score read?
The composite z-score was 1.36.

Which composite z-score does the source give for `O=C1N(CCS(=O)(=O)c2ccccc2)c2ccccc2[C@H]2OC(c3ccc(OCCCO)cc3)=N[C@@]12Cc1ccccc1` here?
The composite z-score was 1.55.

With `COc1ccc(C#Cc2ccc3c(c2)[C@]2(C(=O)N3)[C@H](c3ccc(O)cc3)N3[C@H](c4ccccc4)[C@H](c4ccccc4)OC(=O)[C@H]3[C@@H]2C(=O)Nc2nc3ccccc3s2)cc1` as the compound, how does the composite z-score read?
The composite z-score was 1.55.

With `CCOc1cc(C(O)C2C=CC3C(=O)NC(=O)C3N2Nc2ccc(Cl)cc2Cl)ccc1O` (stereo unspecified) as the compound, how does the composite z-score read?
Its composite z-score is -1.54.

Which composite z-score does the source give for `Cc1ccc(S[C@]2(C(=O)NCC(F)(F)F)CC(=O)N(Cc3cc(C(F)(F)F)cc(C(F)(F)F)c3)[C@@H]2c2ccc(CO)cc2I)cc1` here?
The composite z-score was -0.0631.

How did the composite z-score turn out when `C=CCC(OC(C)=O)[C@@H]1[C@@H](N(Cc2cc3ccccc3o2)C(=O)Cc2ccc(F)cc2)c2cc(OCCCO)ccc2N1C(=O)Cc1ccc2ccccc2c1` (stereo partly specified) was run?
The composite z-score was -0.241.

`CO[C@H]1O[C@H](CO)[C@@H](OC(=O)Nc2ccccc2)[C@H](OC(=O)c2cc3ccccc3[nH]2)[C@H]1OC(=O)c1cc2ccccc2[nH]1` was tested. Which composite z-score did it give?
The composite z-score was 0.499.
